Reference: PubChem BioAssay (NCATS)
Records with an inconclusive call do not appear. A number with no mark means an inactive call. Activity calls are given as the source filed them. The call rests on the fitted dose curve; in most records, active means well fitted inhibition curve with a large enough effect; inconclusive means small, poorly fitted or top-dose-only effect; inactive means flat fitted curve, though single readings scatter.

Test: qHTS profiling for inhibitors of Plasmodium falciparum proliferation (AID 504749); further: nearly all actives have a fitted effect of over 60% in size;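 on activity, negative = inhibition: 0% = DMSO vehicle and full inhibition = artemisinin control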
Conditions: P. falciparum in erythrocytes, SYBR Green DNA, 72 h; at 12.8 µM (top of the series); parasite line A
Source text: NIH National Institute of Allergy and Infectious Diseases [NIAID] NIH Chemical Genomics Center [NCGC] MLPCN Grant: None Assay Provider: Xinzhuan Su, NIAID NCGC Assay Overview: Plasmodium falciparum is a virulent malarial parasite that kills 1-2 million people worldwide each year. Transmitted by mosquitoes, the sporozoite form of the parasite enters the blood stream to infect hepatocytes, where they become merozoites that infect red blood cells (erythrocytes). Within erythrocytes, merozoites begin a […] cycle of growth and division, after which the parasite is released to infect new red blood cells. Gametocytes, which form within erythrocytes as well, circulate in the bloodstream and are ingested by the mosquito, thereby completing the life cycle. To profile malarial isolates for differential chemical responses and to identify inhibitors of malarial growth, an assay that measures P. falciparum growth and replication within erythrocytes was employed. This assay uses a DNA binding fluorescent dye (SYBR Green) to detect parasite DNA following cell lysis. Because mature erythrocytes lack DNA, only Plasmodium-derived DNA is detected.
NCGC Assay Protocol Summary: The SYBR Green viability assay was adapted from a method described previously (Plouffe et al., 2008). For screening 3 ul culture medium was dispensed into 1536 well black clear bottom plates (Aurora Biotechnologies) using a Multidrop Combi (Thermo Fisher Scientific Inc.), 23 nL compounds in DMSO were added by a pin tool (Kalypsys), and 5 ul of erythrocytes infected with P. falciparum (0.3% parasitemia, 2.5% hematocrit final concentration) were added. The plates were incubated at 37 C in a humidified incubator in 5% CO2 for 72 h, and 2 ul lysis buffer (20 mM Tris HCl, 10 mM EDTA, 0.16% saponin, 1.6% triton X, 10X SYBR Green I supplied as 10,000X […] by Invitrogen) was added to each well. The plates were mixed for 25 sec with gentle shaking and incubated overnight at room temperature in the dark. The following morning, fluorescence intensity at 485(14) nm excitation and 535(25) nm emission wavelengths was measured on an EnVision (Perkin Elmer) plate reader. Plate reads were normalized relative to the control inhibitor (0.29 uM artemisinin) and vehicle (DMSO) wells present on each plate and then corrected by an algorithm using vehicle-only control plates at the beginning and end of the compound plate stack.
Potency means the concentration at half of the fitted maximal effect.

| Structure (SMILES) | activity, negative = inhibition [%] |
| --- | --- |
| COc1ccc([C@@H]2CNC(=O)C2)cc1OC1CCCC1 | 9.55 |
| Nc1nc2c(c(=O)[nH]1)N(C=O)[C@H](CNc1ccc(C(=O)N[C@@H](CCC(=O)O)C(=O)O)cc1)CN2 | 9.3 |

Same assay, conditions: P. falciparum in erythrocytes, SYBR Green DNA, 72 h; at 12.8 µM (top of the series); parasite line B

| Structure (SMILES) | activity, negative = inhibition [%] |
| --- | --- |
| COc1ccc([C@@H]2CNC(=O)C2)cc1OC1CCCC1 | -3.14 |
| Nc1nc2c(c(=O)[nH]1)N(C=O)[C@H](CNc1ccc(C(=O)N[C@@H](CCC(=O)O)C(=O)O)cc1)CN2 | 7.79 |

Same assay, conditions: P. falciparum in erythrocytes, SYBR Green DNA, 72 h; at 28.7 µM (top of the series); parasite line A

| Structure (SMILES) | activity, negative = inhibition [%] |
| --- | --- |
| OCC(O)C(O)C(O)CO (centres undefined) | 4.99 |
| COc1ccc2c(c1OC)C(=O)OC2[C@H]1c2c(cc3c(c2OC)OCO3)CCN1C (some centres undefined) | 5.64 |

Same assay, conditions: P. falciparum in erythrocytes, SYBR Green DNA, 72 h; at 28.7 µM (top of the series); parasite line B

| Structure (SMILES) | activity, negative = inhibition [%] |
| --- | --- |
| OCC(O)C(O)C(O)CO (centres undefined) | 7.38 |
| COc1ccc2c(c1OC)C(=O)OC2[C@H]1c2c(cc3c(c2OC)OCO3)CCN1C (some centres undefined) | 5.33 |

Same assay, conditions: P. falciparum in erythrocytes, SYBR Green DNA, 72 h; parasite line A

| Structure (SMILES) | Potency |
| --- | --- |
| CCC(C(=O)O)C1CCC(C)C(C(C)C(O)C(C)C(=O)C(CC)C2OC3(C=CC(O)[C@@]4(CC[C@](C)(C5CC[C@@](O)(CC)C(C)O5)O4)O3)C(C)CC2C)O1 (some centres undefined) | 1 µM (active) |
| CCCCCCCCCCCC(CC1OC(=O)C1CCCCCC)OC(=O)C(CC(C)C)NC=O (centres undefined) | 0.355 µM (active) |
| COc1cccc2c1C(=O)c1c(O)c3c(c(O)c1C2=O)C[C@@](O)(C(=O)CO)C[C@@H]3O[C@H]1C[C@H](N)[C@H](OC2CCCCO2)[C@H](C)O1 (some centres undefined) | 3.16 µM (active) |

Same assay, conditions: P. falciparum in erythrocytes, SYBR Green DNA, 72 h; parasite line B

| Structure (SMILES) | Potency |
| --- | --- |
| CCC(C(=O)O)C1CCC(C)C(C(C)C(O)C(C)C(=O)C(CC)C2OC3(C=CC(O)[C@@]4(CC[C@](C)(C5CC[C@@](O)(CC)C(C)O5)O4)O3)C(C)CC2C)O1 (some centres undefined) | 1.12 µM (active) |
| CCCCCCCCCCCC(CC1OC(=O)C1CCCCCC)OC(=O)C(CC(C)C)NC=O (centres undefined) | 0.708 µM (active) |
| COc1cccc2c1C(=O)c1c(O)c3c(c(O)c1C2=O)C[C@@](O)(C(=O)CO)C[C@@H]3O[C@H]1C[C@H](N)[C@H](OC2CCCCO2)[C@H](C)O1 (some centres undefined) | 4.47 µM (active) |
